Results as given in PubChem BioAssay AID1159580 (chemical genetic matrix, 2015).
Values joined by “and” are separate entries in the source; they are usually repeats but may differ in a detail not shown here. Identical values can stand only once. Screen size: about 5,500 compounds; about 2,000 (36%) were called active. Roughly 18% stayed inconclusive and do not appear here. Cut-off read from the data, not from the text of the source: active = normalized growth mostly below about 0.91 (no sharp cut-off); inconclusive = no clear call, values can overlap the other calls; inactive = mostly above about 0.92. Some of the results follow.

Test: chemical genetic growth profiling, strain panel (AID 1159580);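 note: tested at 20 µM; growth read once vehicle control cultures reached saturation at 30 °C; 1 = growth at the plate median or of vehicle wells; lower values mean less growth of the strain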
Details: growth OD

Measured: normalized growth

O=C(C1CCCCC1)N1CC(=O)N2CCc3ccccc3C2C1 (centres undefined)
inactive: S. cerevisiae deletion strains, locus YJR075W, strain HOC1, hits give low values 1 | S. cerevisiae deletion strains, locus YKL009W, strain mrt4, hits give low values 1.02 | S. cerevisiae deletion strains, locus YKL068W, hits give low values 1 | S. cerevisiae deletion strains, locus YKL085W, strain MDH1 (second series), hits give low values 1.01 | S. cerevisiae deletion strains, locus YKL085W, strain MDH1, hits give low values 1.01 | S. cerevisiae deletion strains, locus YKL160W, strain elf1, hits give low values 1.01 | S. cerevisiae deletion strains, locus YKL190W, strain CNB1, hits give low values 1 | S. cerevisiae deletion strains, locus YKR001C, strain vps1, hits give low values 1.01 | S. cerevisiae deletion strains, locus YKR026C, strain gcn3, hits give low values 1.01 | S. cerevisiae deletion strains, locus YKR091W, strain srl3, hits give low values 1.01 | S. cerevisiae deletion strains, locus YLL001W, strain dnm1, hits give low values 1.06 | S. cerevisiae deletion strains, locus YLL026W, hits give low values 1.01 | S. cerevisiae deletion strains, locus YLL041C, strain sdh2, hits give low values 0.995 | S. cerevisiae deletion strains, locus YLR027C, strain aat2, hits give low values 0.984 | S. cerevisiae deletion strains, locus YLR039C, strain RIC1, hits give low values 1.01 | S. cerevisiae deletion strains, locus YLR058C, strain SHM2, hits give low values 1 | S. cerevisiae deletion strains, locus YLR102C, strain apc9, hits give low values 1.01 | S. cerevisiae deletion strains, locus YLR113W, strain HOG1, hits give low values 1.01 | S. cerevisiae deletion strains, locus YLR221C, strain rsa3, hits give low values 1.03 | S. cerevisiae deletion strains, locus YLR258W, strain gsy2, hits give low values 1.03 | S. cerevisiae deletion strains, locus YLR262C, strain YPT6 (second series), hits give low values 1.04 | S. cerevisiae deletion strains, locus YLR262C, strain YPT6, hits give low values 1.02 | S. cerevisiae deletion strains, locus YLR268W, strain sec22, hits give low values 1.03 | S. cerevisiae deletion strains, locus YLR320W, strain mms22, hits give low values 1.02 | S. cerevisiae deletion strains, locus YLR330W, strain CHS5, hits give low values 1.01 | S. cerevisiae deletion strains, locus YLR342W, strain FKS1 (second series), hits give low values 1.01 | S. cerevisiae deletion strains, locus YLR342W, strain FKS1, hits give low values 1.01 | S. cerevisiae deletion strains, locus YLR357W, strain rsc2, hits give low values 0.998 | S. cerevisiae deletion strains, locus YLR370C, strain arc18, hits give low values 1.02 | S. cerevisiae deletion strains, locus YLR371W, strain rom2, hits give low values 1.01 | S. cerevisiae deletion strains, locus YLR384C, strain iki3, hits give low values 1.01 | S. cerevisiae deletion strains, locus YLR418C, strain cdc73, hits give low values 1.01 | S. cerevisiae deletion strains, locus YML016C, strain PPZ1, hits give low values 0.999 | S. cerevisiae deletion strains, locus YML032C, strain rad52, hits give low values 1.01 | S. cerevisiae deletion strains, locus YML120C, strain ndi1, hits give low values 1.04 | S. cerevisiae deletion strains, locus YML124C, strain tub3, hits give low values 1 | S. cerevisiae deletion strains, locus YMR058W, strain fet3, hits give low values 1 | S. cerevisiae deletion strains, locus YMR078C, strain ctf18, hits give low values 0.997 | S. cerevisiae deletion strains, locus YMR125W, strain sto1, hits give low values 1.02 | S. cerevisiae deletion strains, locus YMR129W, hits give low values 1.01 | S. cerevisiae deletion strains, locus YMR205C, strain PFK2, hits give low values 1.02 | S. cerevisiae deletion strains, locus YMR223W, strain ubp8, hits give low values 0.987 | S. cerevisiae deletion strains, locus YMR231W, strain pep5, hits give low values 1 | S. cerevisiae deletion strains, locus YMR263W, strain SAP30, hits give low values 1 | S. cerevisiae deletion strains, locus YMR307W, strain GAS1, hits give low values 1 and 0.995 | S. cerevisiae deletion strains, locus YNL067W, strain RPL9B, hits give low values 1 | S. cerevisiae deletion strains, locus YNL071W, strain lat1, hits give low values 0.996 | S. cerevisiae deletion strains, locus YNL153C, strain GIM3, hits give low values 1.03 | S. cerevisiae deletion strains, locus YNL175C, strain NOP13, hits give low values 1.01 | S. cerevisiae deletion strains, locus YNL183C, strain NPR1, hits give low values 0.96 | S. cerevisiae deletion strains, locus YNL197C, strain WHI3, hits give low values 1.01 | S. cerevisiae deletion strains, locus YNL209W, strain ssb2, hits give low values 1 | S. cerevisiae deletion strains, locus YNL224C, strain SQS1, hits give low values 1.02 | S. cerevisiae deletion strains, locus YNL233W, strain BNI4, hits give low values 0.995 | S. cerevisiae deletion strains, locus YNL248C, strain rpa49, hits give low values 0.893 | S. cerevisiae deletion strains, locus YNL250W, strain rad50, hits give low values 1.01 | S. cerevisiae deletion strains, locus YNL271C, strain bni1, hits give low values 1 | S. cerevisiae deletion strains, locus YNL298W, strain CLA4, hits give low values 1.01 | S. cerevisiae deletion strains, locus YNL307C, strain MCK1, hits give low values 1.02 | S. cerevisiae deletion strains, locus YNL322C, strain KRE1 (second series), hits give low values 1.02 | S. cerevisiae deletion strains, locus YNL322C, strain KRE1, hits give low values 1 and 1.01 | S. cerevisiae deletion strains, locus YNR049C, strain mso1, hits give low values 1 | S. cerevisiae deletion strains, locus YNR052C, strain pop2, hits give low values 1.01 | S. cerevisiae deletion strains, locus YOL006C, strain TOP1, hits give low values 0.912 | S. cerevisiae deletion strains, locus YOL012C, strain htz1 0.872 | S. cerevisiae deletion strains, locus YOL147C, strain pex11, hits give low values 1.01 | S. cerevisiae deletion strains, locus YOR001W, strain rrp6, hits give low values 0.971 | S. cerevisiae deletion strains, locus YOR061W, strain CKA2, hits give low values 1 | S. cerevisiae deletion strains, locus YOR069W, strain VPS5, hits give low values 1 | S. cerevisiae deletion strains, locus YOR070C, strain gyp1, hits give low values 1 | S. cerevisiae deletion strains, locus YOR080W, strain dia2, hits give low values 1.01 | S. cerevisiae deletion strains, locus YOR083W, strain WHI5 (second series), hits give low values 1.01 | S. cerevisiae deletion strains, locus YOR083W, strain WHI5, hits give low values 1.03 | S. cerevisiae deletion strains, locus YOR106W, strain vam3, hits give low values 1.01 | S. cerevisiae deletion strains, locus YOR136W, strain idh2, hits give low values 1.01 | S. cerevisiae deletion strains, locus YOR144C, strain elg1, hits give low values 1.01 | S. cerevisiae deletion strains, locus YOR184W, strain ser1, hits give low values 1 | S. cerevisiae deletion strains, locus YOR231W, strain MKK1, hits give low values 1 | S. cerevisiae deletion strains, locus YOR265W, strain rbl2, hits give low values 1 | S. cerevisiae deletion strains, locus YOR270C, strain vph1, hits give low values 0.955 | S. cerevisiae deletion strains, locus YOR290C, strain snf2, hits give low values 1.02 | S. cerevisiae deletion strains, locus YOR316C, strain cot1, hits give low values 1 | S. cerevisiae deletion strains, locus YPL051W, strain arl3, hits give low values 0.988 | S. cerevisiae deletion strains, locus YPL078C, strain atp4, hits give low values 0.974 | S. cerevisiae deletion strains, locus YPL106C, strain sse1, hits give low values 1.04 | S. cerevisiae deletion strains, locus YPL240C, strain hsp82, hits give low values 0.998 | S. cerevisiae deletion strains, locus YPL241C, strain CIN2, hits give low values 1 | S. cerevisiae deletion strains, locus YPL256C, strain CLN2, hits give low values 0.965 | S. cerevisiae deletion strains, locus YPR119W, strain clb2, hits give low values 1 | S. cerevisiae deletion strains, locus YPR141C, strain kar3, hits give low values 1.01 | S. cerevisiae deletion strains, locus YPR163C, strain tif3, hits give low values 1.02 | S. cerevisiae deletion strains, locus YPR167C, strain met16, hits give low values 1.02 | S. cerevisiae deletion strains, strain wtn01, hits give low values 1.02 | S. cerevisiae strains, strain wild type, hits give low values 0.999
